From PubChem BioAssay (NCATS)
Results filed as inconclusive are left out. Activity calls are given as the source filed them. Calls come from the whole dose curve; as a rule, active = well fitted curve in the direction sought with a large enough effect; inconclusive = small, poorly fitted or top-dose-only effect, or another doubt; inactive = no such curve, though single readings can be large; an effect the other way counts as inactive or inconclusive.

Columns and labels:
[1] = qHTS of pediatric cancer cell lines to identify multiple opportunities for drug repurposing: Primary screen for A673 cells (AID 1347092); note: % is set by controls: 0 for no effect and ±100 for the full control effect; nearly all actives have a fitted effect of over 45% in size
Procedure, shortened: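 48 h compound exposure, A673, 500-1,000 cells/well, 37 degrees C/5% CO2. MIPE: 11-point, 0.78 nM-46 µM; NPC: 8-point, 0.59 nM-46 µM (final). Readout CellTiter-Glo luminescence after 15 min RT.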

[2] = qHTS of pediatric cancer cell lines to identify multiple opportunities for drug repurposing: Primary screen for SK-N-MC cells (AID 1347093);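 note: series mostly up to about 46 µM; plate controls were DMSO neutral control for no effect and bortezomib for full effect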
Procedure, shortened: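 Metabolically active cells were quantified by ATP-dependent luminescence (CellTiter-Glo, 15 min at room temperature) following 48 h treatment. Cells had been plated at 500-1,000 per well and settled for 5 h beforehand.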

[3] = qHTS of pediatric cancer cell lines to identify multiple opportunities for drug repurposing: Primary screen for BT-37 cells (AID 1347094);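 note: series mostly up to about 57 µM; plate controls were DMSO for no effect and bortezomib for full effect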
Procedure, shortened: (§1)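 Quantitative HTS format: each compound titrated (MIPE 11 points from 0.78 nM, NPC 8 points from 0.59 nM) onto cells plated 5 hours earlier. After 48 h at 37 degrees C, CellTiter-Glo luminescence was recorded.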

[4] = qHTS of pediatric cancer cell lines to identify multiple opportunities for drug repurposing: Primary screen for NB-EBc1 cells (AID 1347095);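 note: plate controls were DMSO neutral control for no effect and bortezomib for full effect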
Procedure, shortened: as §1

[5] = qHTS of pediatric cancer cell lines to identify multiple opportunities for drug repurposing: Primary screen for U-2 OS cells (AID 1347096);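 note: plate controls were DMSO wells for no effect and bortezomib positive control wells for full effect; nearly all actives have a fitted effect of over 50% in size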
Procedure, shortened: (§2)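 Cells (500-1,000/well) rested 5 h, then received compounds for 48 h; metabolically active cells were measured by CellTiter-Glo luminescence. Final concentrations spanned up to 46 µM (MIPE, 11-point) or 0.59 nM-46 µM (NPC, 8-point) in primary screens, 11-point in follow-ups.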

[6] = qHTS of pediatric cancer cell lines to identify multiple opportunities for drug repurposing: Primary screen for Saos-2 cells (AID 1347097); note: % is set by controls: 0 for no effect and ±100 for the full control effect; nearly all actives have a fitted effect of over 40% in size
Procedure, shortened: as §1

[7] = qHTS of pediatric cancer cell lines to identify multiple opportunities for drug repurposing: Primary screen for SK-N-SH cells (AID 1347098);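 note: DMSO served as neutral control and bortezomib at 2.3 µM as positive control; % is set by controls: 0 for no effect and ±100 for the full control effect; nearly all actives have a fitted effect of over 65% in size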
Procedure, shortened: as §2

[8] = qHTS of pediatric cancer cell lines to identify multiple opportunities for drug repurposing: Primary screen for NB1643 cells (AID 1347099);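 note: plate controls were DMSO neutral control for no effect and bortezomib positive control for full effect; nearly all actives have a fitted effect of over 50% in size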
Procedure, shortened: as §1

[9] = qHTS of pediatric cancer cell lines to identify multiple opportunities for drug repurposing: Primary screen for LAN-5 cells (AID 1347100);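 note: plate controls were DMSO neutral control for no effect and bortezomib positive control for full effect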
Procedure, shortened: as §2

[10] = qHTS of pediatric cancer cell lines to identify multiple opportunities for drug repurposing: Primary screen for BT-12 cells (AID 1347101);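 note: plate controls were DMSO for no effect and bortezomib positive control for full effect; nearly all actives have a fitted effect of over 25% in size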
Procedure, shortened: as §2

O=C(O)CCCCC1CCSS1 (stereo not given)
inactive: outcome [1] | Potency [2] | outcome [3] | outcome [4] | outcome [5] | outcome [6] | outcome [7] | Potency [8] | outcome [9] | outcome [10]

Cc1c(I)c(=O)n(-c2ccccc2)n1C
inactive: outcome [1] | Potency [2] | outcome [3] | outcome [4] | outcome [5] | outcome [6] | outcome [7] | Potency [8] | outcome [9] | outcome [10]

CC(C)CCCC(C)CCCC(C)CCCCC(C)CCCC(C)CCCC(C)C (stereo not given)
inactive: outcome [1] | Potency [2] | outcome [3] | outcome [4] | outcome [5] | outcome [6] | outcome [7] | Potency [8] | outcome [9] | outcome [10]

COc1ccc(-c2cc(=O)c3c(O)cc(O[C@@H]4O[C@H](CO[C@@H]5O[C@@H](C)[C@H](O)[C@@H](O)[C@H]5O)[C@@H](O)[C@H](O)[C@H]4O)cc3o2)cc1O
inactive: outcome [1] | Potency [2] | outcome [3] | outcome [4] | outcome [5] | outcome [6] | outcome [7] | Potency [8] | outcome [9] | outcome [10]

C/C=C1\[C@H]2C=C(C)C[C@]1(N)c1ccc(=O)[nH]c1C2
inactive: outcome [1] | Potency [2] | outcome [3] | outcome [4] | outcome [5] | outcome [6] | outcome [7] | Potency [8] | outcome [9] | outcome [10]

CCOC(=O)[C@H](CCc1ccccc1)N[C@@H](C)C(=O)N1Cc2cc(OC)c(OC)cc2C[C@H]1C(=O)O
inactive: outcome [1] | Potency [2] | outcome [3] | outcome [4] | outcome [5] | outcome [6] | outcome [7] | Potency [8] | outcome [9] | outcome [10]

CC1(C)[C@@H](OC(=O)CCC(=O)O)CC[C@]2(C)[C@H]3C(=O)C=C4[C@@H]5C[C@@](C)(C(=O)O)CC[C@]5(C)CC[C@@]4(C)[C@]3(C)CC[C@@H]12
inactive: outcome [1] | Potency [2] | outcome [3] | outcome [4] | outcome [5] | outcome [6] | outcome [7] | Potency [8] | outcome [9] | outcome [10]

Nc1ncnc(Nc2ccccc2)n1
inactive: outcome [1] | Potency [2] | outcome [3] | outcome [4] | outcome [5] | outcome [6] | outcome [7] | Potency [8] | outcome [9] | outcome [10]

O=C(CN1CCNCC1)NC1CCCCC1
inactive: outcome [1] | Potency [2] | outcome [3] | outcome [4] | outcome [5] | outcome [6] | outcome [7] | Potency [8] | outcome [9] | outcome [10]

Cc1c(N(C)C)c(=O)n(-c2ccccc2)n1C
inactive: outcome [1] | Potency [2] | outcome [3] | outcome [4] | outcome [5] | outcome [6] | outcome [7] | Potency [8] | outcome [9] | outcome [10]

CN1CC(=O)NC1=N
inactive: outcome [1] | Potency [2] | outcome [3] | outcome [4] | outcome [5] | outcome [6] | outcome [7] | Potency [8] | outcome [9] | outcome [10]

CC(=O)Oc1cccc(C)c1
inactive: outcome [1] | Potency [2] | outcome [3] | outcome [4] | outcome [5] | outcome [6] | outcome [7] | Potency [8] | outcome [9] | outcome [10]

CC(C)NC[C@@H](O)COc1ccc(CC(N)=O)cc1
inactive: outcome [1] | Potency [2] | outcome [3] | outcome [4] | outcome [5] | outcome [6] | outcome [7] | Potency [8] | outcome [9] | outcome [10]

O=C(O)c1ccccc1OP(=O)(O)O
inactive: outcome [1] | Potency [2] | outcome [3] | outcome [4] | outcome [5] | outcome [6] | outcome [7] | Potency [8] | outcome [9] | outcome [10]

CCCNC(C)C(=O)Nc1c(C)csc1C(=O)OC (stereo not given)
inactive: outcome [1] | Potency [2] | outcome [3] | outcome [4] | outcome [5] | outcome [6] | outcome [7] | Potency [8] | outcome [9] | outcome [10]

N[C@@H](Cc1ccc(O)cc1)C(=O)O
inactive: activity change, negative = cytotoxic [1] 2.23% [at 9.22 µM] | activity change, negative = cytotoxic [2] 11% [at 9.22 µM] | activity change, negative = cytotoxic [3] 20.6% [at 11.5 µM] | activity change, negative = cytotoxic [4] 15% [at 9.22 µM] | activity change, negative = cytotoxic [5] 16.3% [at 9.22 µM] | activity change, negative = cytotoxic [6] 14.8% [at 9.22 µM] | activity change, negative = cytotoxic [7] 5.3% [at 11.4 µM] | activity change, negative = cytotoxic [8] 17.5% [at 9.22 µM] | activity change, negative = cytotoxic [9] 6.26% [at 9.22 µM] | activity change, negative = cytotoxic [10] 11.7% [at 11.5 µM]

NS(=O)(=O)c1cc(-c2nn[nH]n2)c(NCc2cccs2)cc1Cl
inactive: outcome [1] | Potency [2] | outcome [3] | outcome [4] | outcome [5] | outcome [6] | outcome [7] | Potency [8] | outcome [9] | outcome [10]

NS(=O)(=O)c1ccc(C(=O)O)cc1
inactive: outcome [1] | Potency [2] | outcome [3] | outcome [4] | outcome [5] | outcome [6] | outcome [7] | Potency [8] | outcome [9] | outcome [10]

c1ccc2[nH]ccc2c1
inactive: outcome [1] | Potency [2] | outcome [3] | outcome [4] | outcome [5] | outcome [6] | outcome [7] | Potency [8] | outcome [9] | outcome [10]

CCCCCOC(=O)Nc1nc(=O)n([C@@H]2O[C@H](C)[C@@H](O)[C@H]2O)cc1F
inactive: outcome [1] | Potency [2] | outcome [3] | outcome [4] | outcome [5] | outcome [6] | outcome [7] | Potency [8] | outcome [9] | outcome [10]

CC1CC(OC(=O)c2ccccc2O)CC(C)(C)C1 (stereo not given)
inactive: outcome [1] | Potency [2] | outcome [3] | outcome [4] | outcome [5] | outcome [6] | outcome [7] | Potency [8] | outcome [9] | outcome [10]

CN[C@@H]1[C@@H](O)[C@@H](O[C@@H]2[C@H](O)[C@H](O[C@H]3OC(CN)=CC[C@H]3N)[C@@H](N)C[C@H]2N)OCC1(C)O (stereo not given in full)
inactive: outcome [1] | Potency [2] | outcome [3] | outcome [4] | outcome [5] | outcome [6] | outcome [7] | Potency [8] | outcome [9] | outcome [10]
